According to PubChem BioAssay AID463173 (ICCB-Longwood Screening Facility, Harvard Medical School, 2010):
In all, about 52,000 compounds went through this assay and about 1,700 (3.3%) were called active. Only a selection was taken, and actives are over-represented in it overall. Unmarked numbers belong to inactive results. No stated cut-off is given here; in the data, active means survival mostly below about 52% (no sharp cut-off); inactive means mostly above about 56%.

What follows are compounds tested on Wild type (assay: S. aureus survival, RN4220 and DeltatarO strains – OD600, teichoic acid synthesis inhibitors, primary screen (AID 463173)). Conditions: S. aureus RN4220 wild type/DeltatarO growth, OD600, 18 h, active compounds read low, screened at 18.75 µg/mL (by protocol).

SMILES	survival
COc1ccc(-c2nc(Cn3c(SCc4cccc(Cl)c4)nc4ccncc43)c(C)o2)cc1	132%
CCOC(=O)c1c(C)[nH]c(C)c1S(=O)(=O)NCC(=O)Nc1cc(C)ccc1OC	75%
CCN(CC)Cc1cc(C(=O)O)oc1C(C)(C)C	106%
Cc1ccc(S(=O)(=O)NCC(c2ccc(N(C)C)cc2)N2CCc3ccccc32)cc1 (stereo unspecified)	-2% (active)
COc1ccc(OCC(=O)NCc2ccc3c(c2)CCN3C(=O)c2cccc(C)c2)cc1	72%
CCNc1c(NC(=O)c2ccccc2OCC)c(=O)oc2ccccc12	90%
COc1ccc(OC)c(Nc2nc3ccccc3n3c(C)nnc23)c1	83%
CCc1ccc(NC(=O)Cn2nnc(C(=O)NCc3ccc(C)cc3)c2N)cc1	69%
COc1ccc(C(=O)N2CCC(c3ccncc3)CC2)cc1OC	-6% (active)
COc1ccc(Cl)cc1NC(=O)Cn1nnc(C(=O)NCc2ccc3c(c2)OCO3)c1N	81%
COc1ccc(OC)c(S(=O)(=O)Nc2cc3c(C(C)=O)c(C)oc3c3ccccc23)c1	69%
CCS(=O)(=O)c1ccc(C(=O)N2CCN(c3nc4c(OC)ccc(C)c4s3)CC2)cc1	91%
COC(=O)CSc1nc(-c2ccc(F)cc2)cc(C(F)(F)F)n1	123%
CCCN(CCC)CCCNC(=O)Cn1cnc2onc(-c3ccc(F)cc3)c2c1=O	73%
COc1ccc(NC(=O)Cn2cc(S(=O)(=O)c3ccccc3)c(=O)c3cc4c(cc32)OCO4)cc1	79%
COc1ccc(-c2cc(C(F)(F)F)nc(SCC(=O)N3CCC(C)CC3)n2)cc1	55%
COc1ccccc1CNc1nc2ccccc2c2nc(-c3cccnc3)nn12	67%
CCOC(=O)c1cnc2c(C)cc(C)cc2c1Nc1ccccc1OCC	-1% (active)
COC(=O)CSc1nc2cc(OC)c(OC)cc2cc1C	110%
O=C(CSc1nnc(NC(=O)Nc2ccccc2)s1)Nc1cccc(F)c1	75%
COCCCNC(=O)CCn1c(=O)c2ccccc2n(CC(=O)Nc2c(C)cc(C)cc2C)c1=O	84%
Fc1ccc(Nc2nc(SCc3ccc(Cl)cc3)nc3ccccc23)cc1	90%
CCc1nnc(SCc2ccc(F)cc2Cl)c2cc3sccc3n12	93%

SMILES	survival
Cc1ccc(Cl)cc1N1CCN(C(=O)c2c(C)oc3ncnc(N4CCOCC4)c23)CC1	69%
O=S(=O)(c1cccc(Cl)c1)c1nnn2c1nc(NCc1ccc3c(c1)OCO3)c1sccc12	80%
CC(C)c1ccc(NC(=O)Cn2c(=O)oc3cc(S(=O)(=O)N4CCCC4)ccc32)cc1	124%
NNC(=O)CCC(=O)Nc1ccccc1	112%
CCOc1ccc(NC(=O)CC2Nc3cccc4cccc(c34)NC2=O)cc1 (stereo unspecified)	63%
O=C(Nc1ccc(C(=O)N2CCN(c3ccccc3)CC2)cc1)c1nsc2ccccc12	-3% (active)
Cc1nc2c(C(=O)NCCc3ccccc3)c[nH]n2c(=O)c1Cc1ccccc1F	-15% (active)
CCOC(=O)CNC(=O)CC(c1cc(OC)c(OC)c(OC)c1)N1Cc2ccccc2C1=O (stereo unspecified)	60%
O=C(Nc1c(Cl)cccc1Cl)c1cc(-c2cccc(O)c2)on1	5% (active)
COc1ccc(Cl)cc1NC(=O)Cn1c(=O)n(Cc2ccco2)c(=O)c2ccc(C(=O)NC3CCCC3)cc21	87%
O=C(C1CCN(c2nc3ccccc3[nH]2)CC1)N1CCN(c2cccc(Cl)c2)CC1	0% (active)
Cc1ccc(NC(=O)N2CCc3c([nH]c4ccccc34)C2c2ccccc2F)c(Cl)c1 (stereo unspecified)	82%
COc1ccc(N2CCN(c3ncccc3-c3nc(-c4ccccc4C)no3)CC2)cc1	87%
CCCCCn1c(C(C)NC(=O)c2ccccc2)nc2ccccc21 (stereo unspecified)	77%
CCn1c(SCCOc2ccccc2F)nc2ccccc21	-1% (active)
c1ccc(CNc2nc3ccccc3c3nc(-c4ccccc4)nn23)cc1	67%
Cc1ccccc1C(=O)Nc1c(C)nc2ccccn2c1=O	10% (active)
Cc1ccc2c(c1)N(C(=O)c1ccc(F)cc1)C(C)(C)CC2(C)c1ccccc1 (stereo unspecified)	43%
Cc1ccc(-c2nc(SCc3ccc(Br)cc3)n3[nH]c(=O)cc3n2)cc1	10% (active)
CC(C)COc1ccc(Nc2ncnc3ccc(Br)cc23)cc1	79%
Cc1ccc(NS(=O)(=O)c2ccc3[nH]c4c(c3c2)CCCCCC4)cc1Cl	71%
CCc1ccccc1NC(=O)C(CC)Oc1ccccc1-c1nnc(-c2ccccc2)o1 (stereo unspecified)	0% (active)
CC(=O)c1ccc(S(=O)(=O)N2CCn3cccc3C2c2ccc(F)c(F)c2)cc1 (stereo unspecified)	68%

SMILES	survival
Cc1nc(-c2ccc(C)c(S(=O)(=O)N3CCC(C(=O)Nc4ccc(Cl)cc4)CC3)c2)no1	121%
CC(=O)c1cccc(NC(=O)C2CCN(S(=O)(=O)c3ccc4c(c3)oc(=O)n4C)CC2)c1	90%
COc1ccc(CNC(=O)c2cnn(-c3ccc(F)cc3)c2-n2cccc2)cc1	113%
CCOc1ccc(C(=O)Nc2ccc(C(=O)OCc3cc(=O)n4c(C)csc4n3)cc2)cc1	85%
CCc1nn2c(=O)cc(COC(=O)Cc3ccccc3)nc2s1	59%
COc1cc(NC(=O)c2ccc(C)cc2)ccc1NC(=O)c1cc2ccccc2o1	75%
CCN(CC)S(=O)(=O)c1ccc(C(=O)NCCSc2c(-c3ccc(OC)cc3)[nH]c3ccccc23)cc1	124%
COc1cc(C2Nc3c(C)cc(C)cc3-c3cc(C)nn32)cc(OC)c1O (stereo unspecified)	97%
CC1CN(C(=O)CCC(=O)NCc2ccccc2)c2cc(Cl)ccc2O1 (stereo unspecified)	92%
Cc1c(C(=O)N2CCC(C)CC2)c(S(=O)(=O)NCc2ccc(Br)cc2)c(C)n1C	80%
CCn1c(=O)c2cc(C(=O)N(C)c3cc(C)ccc3C)sc2c2ccccc21	125%
CC(=O)NC1N=C(C)N(c2ccccc2)C1=O (stereo unspecified)	101%
COc1ccc(-c2cc(C(F)(F)F)nc(SCC(=O)NCCc3ccc(OC)c(OC)c3)n2)cc1	70%
O=C(CSc1nc2cc(C(=O)NC3CCCC3)ccc2c(=O)n1CC1CCCO1)c1ccc(F)cc1 (stereo unspecified)	70%
Cc1ccc(-c2nc3cc(C(C)C)ccc3o2)cc1NC(=O)c1cc2ccccc2o1	11% (active)
COc1cccc(OCc2nc3ccccc3n2CCOc2ccc(C)cc2)c1	62%
Cc1cc(C)c2oc(-c3cccc(NC(=O)c4ccc(Br)o4)c3)nc2c1	45%
Oc1ccc(NCc2ccccc2OCc2ccccc2Cl)cc1	82%
Cc1ccc(C(=O)N(c2ccc(C)cc2)S(=O)(=O)c2ccc(Cl)cc2)cc1	73%
Cc1ccccc1OCC(=O)OCc1cc(=O)n2ccsc2n1	82%
Cc1cc(C)nc(NS(=O)(=O)c2ccc(NC(=O)c3nc(SC(C)C)ncc3Cl)cc2)n1	79%
COc1cc(C2c3c(-c4cc(C)ccc4O)n[nH]c3C(=O)N2Cc2ccco2)cc(OC)c1OC (stereo unspecified)	73%
Cc1c(Cl)cccc1NC(=O)CC(c1ccc(F)cc1)N1Cc2ccccc2C1=O (stereo unspecified)	10% (active)

SMILES	survival
CCc1ccc(NC(=O)N2c3ccccc3Sc3ccccc32)cc1	1% (active)
COc1ccc(NC(=O)Cn2c(=O)n(-c3cccc(C)c3)c(=O)c3c2c2cc(C)ccc2n3C)cc1Cl	86%
Cc1ccc(-n2c(=O)c3c(C)c(C(=O)N(C)C)sc3n(Cc3ccccc3C)c2=O)cc1C	73%
O=C(Nc1cccc(C(=O)OCc2cc(=O)n3c4c(sc3n2)CCCC4)c1)c1cccc(Cl)c1	73%
CCCc1ccc(OCC(=O)Nc2sc3c(c2C(=O)OC)CCCCC3)cc1	43%
Cc1cccc(C(=O)Nc2cccc(OCc3cc(=O)n4ccccc4n3)c2)c1	72%
COc1nc(-c2ccc(C)cc2)ccc1-c1noc(-c2ccccc2Br)n1	2% (active)
Fc1ccc(-n2ncc3c(NCCC4=CCCCC4)ncnc32)cc1	59%
O=C(N/N=C1/SCC(=O)N1Cc1ccco1)c1ccccc1F	97%
O=C(c1cc2c(=O)oc3ccccc3c2s1)N1CCN(c2cccc(Cl)c2)CC1	145%
CSc1nnc(-c2cc3ccccc3cc2O)n1C	111%
COc1ccc(CNC(=O)C2CCN(S(=O)(=O)c3c(C)noc3/C=C/c3ccccc3F)CC2)cc1	94%
O=C(Cn1nc(-c2nccc3ccccc23)oc1=O)N1CCCc2ccccc21	103%
CC1CCCCN1C(=O)CSc1c2c(nc3cc(Cl)ccc13)CCCC2 (stereo unspecified)	-1% (active)
CC1CCc2c(sc(NC(=O)c3ccccc3)c2C(=O)Nc2ccccc2)C1 (stereo unspecified)	64%
CCOc1cc(CNC(=O)CSc2n[nH]c(-c3ccccc3)n2)cc(OCC)c1OCC	131%
Cc1ccc(-c2noc(CCC(=O)N(C)c3ccccc3F)n2)cc1	4% (active)
Cc1cccc(N2CCN(S(=O)(=O)c3cn(C)c(C)n3)CC2)c1C	-3% (active)
COc1cc(CNCCSc2nnnn2C)ccc1OCc1c(F)cccc1Cl	73%
Cc1cccc(CNC(=O)Cc2csc3ccccc23)c1	116%
O=C(NCCNCc1ccccc1)c1ccco1	115%
CCc1ccc(S(=O)(=O)NCc2nc3cccnc3n2Cc2ccccc2Cl)cc1	83%
